High-throughput results deposited in PubChem BioAssay by National Center for Advancing Translational Sciences (NCATS).
An excerpt weighted towards active compounds, which were near 19% of everything screened.
Marburg entry inh = qHTS for inhibitors of binding or entry into cells for Marburg Virus; Marburg virus pseudotyped entry inhibition, cell reporter; Potency, µM (series often up to 37.8 µM), without a hit: at the highest dose activity change, negative = inhibition, most hits filed as inhibitors; 300,000 compounds, 1.8% hits; AID 540276, 2011; calls by dose curve; tested in HEK293 cells; note: potency is the fitted concentration of half-maximal effect; % is set by controls: 0 for no effect and ±100 for the full control effect
CHX counter = Cycloheximide Counterscreen for Small Molecule Inhibitors of Shiga Toxin; cell reporter, cycloheximide protein synthesis inhibition counterscreen; max response, %; 300,000 compounds, 12% hits; AID 2314, 2010; in the data active = max response mostly above about 13%, no sharp cut-off; inactive = mostly below about 14%; note: read at 38.3 µM for the half of the compounds with a filed dose; 0% is about no effect
LASV entry inh = qHTS for Inhibitors of binding or entry into cells for Lassa Virus | Lassa virus pseudotype entry inhibition, cell reporter | Potency, µM (series often up to 37.9 µM), inactives show top-dose activity change, negative = inhibition, actives largely listed as inhibitors | 300,000 compounds, 1.2% hits; calls by dose curve; tested in HEK293 cells; note: potency is the fitted concentration of half-maximal effect; % is set by controls: 0 for no effect and ±100 for the full control effect; nearly all actives have a fitted effect of over 50% in size
Pf growth 96h = Primary qHTS for delayed death inhibitors of the malarial parasite plastid, 96 hour incubation; 320,000 compounds, 6.9% hits; Potency, µM (top dose mostly 28.7 µM), without a hit: at the top dose activity change, negative = inhibition, most hits filed as inhibitors; P. falciparum luciferase reporter growth, 96 h; note: potency is the fitted concentration of half-maximal effect; % is set by controls: 0 for no effect and ±100 for the full control effect
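Infected RBCs, 2% Hct / 0.05% parasitemia final; luciferase-reporter P. falciparum; cpd 96 h, 37 C, 5% CO2; luciferase detection reagent; luminescence.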
Pf growth 48h = Primary qHTS for delayed death inhibitors of the malarial parasite plastid, 48 hour incubation. P. falciparum luciferase growth in erythrocytes, 48 h. Potency, µM (doses to about 28.7 µM), inactives show top-dose activity change, negative = inhibition, actives largely listed as inhibitors. 310,000 compounds, 5.9% hits. AID 504832, 2011; note: potency is the fitted concentration of half-maximal effect; % is set by controls: 0 for no effect and ±100 for the full control effect
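Here the parasites carry a stable luciferase gene and grow inside erythrocytes in Albumax-based RPMI medium with compound for one erythrocytic cycle. Activity is scored as loss of luminescent signal.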
Shiga toxin inh = A qHTS for Small Molecule Inhibitors of Shiga Toxin; AID 2315, 2010; inhibition, % at 38.7 µM; 290,000 compounds, 9.2% hits; Vero cells, Shiga toxin protein synthesis inhibition reporter; in the data active = inhibition mostly above about 28%, no sharp cut-off; inactive = mostly below about 43%; note: 0% is about no effect
* marks the source's active call; other numbers are inactive results; u = inconclusive; x = no result shown; [ ] = another dose, or the depositor's remark. Unless noted, calls come from the whole dose curve; as a rule, active = well fitted inhibition curve with a large enough effect; inconclusive = small, poorly fitted or top-dose-only effect, or another doubt; inactive = no such curve, though single readings can be large or run the other way.

SMILES	Marburg entry inh	CHX counter	LASV entry inh	Pf growth 96h	Pf growth 48h	Shiga toxin inh
CCC(=O)Nc1ccc2nc3c(=O)[nH]c(=S)[nH]c3nc2c1	-25.6%[46.1 µM]	-2.2	22.8%[46.1 µM]	u	x	1.5
Cc1cc(C)c(C)c(OCc2nc(-c3cccnc3)no2)c1	-2.8%	-2.3	4.8%	19.9%	-6.1%	2.3
Cc1nn2cc(-c3ccc(Cl)cc3)cnc2c1Cl	u	28.9*	-1.8%	356.3%	372.0%	49.3*
Cc1cccn2c(=O)c3cc(C(=O)NCc4cccnc4)c(=N)n(CC4CCCO4)c3nc12 (configuration not stated)	-20.4%[46.1 µM]	6.2	x	1.2%	u	-1.9
CCO[C@@H]1OC(C(=O)NC2CC2)=C[C@H](C2CC2)[C@H]1CCCO	x	-11.4	x	51.8%	42.1%	-1.4
COc1ccc(C2=NN(CCC(=O)NCc3ccc4c(c3)OCO4)C(=O)CC2)cc1	10.3%	7.7	u	-5.3%	-17.3%	2.3
CC(C)[C@H](NC(=O)[C@@H]1Cc2ccccc2CN1)C(=O)Nc1ccc2c(c1)OCCO2	x	28.3*	x	u	-19.8%	82.6*
Cc1ccccc1/C=N/NC(=O)CSc1nc2ccccc2o1	u	24.5*	5.6%	297.4%	190.7%	93.4*
COc1ccc(NC(=O)c2cnn(-c3ccccc3)c2C)cc1OC	2.2%	38.7*	-3.8%	-10.5%	25.7%	79.9*
Cc1cccc(N=Cc2cc3c(cc2[N+](=O)[O-])OCO3)c1	-2.9%	-1.8	-2.5%	u	34.1%	-15.6
O=[N+]([O-])c1ccc(/C=N/Nc2ccnc3cc(Cl)ccc23)o1	u	27.1	-16.1%[46.1 µM]	u	2.33µM*	169.4*
CC(=O)N1CC[n+]2c(-c3ccc(Cl)cc3Cl)csc21	1.6%	-2.9	-6.6%	u	-16.8%	-6.4
COC(=O)Cc1[nH]n(-c2ccccc2)c(=O)c1C(C)=Nc1ccccc1	18.3%[46.1 µM]	4.8	18.8%	10.2%	38.8%	14.8
CCOc1cccc(C(=O)Nc2ccc(N(CC)CC)cc2)c1	-22.5%	16.4	-18.5%	u	17.8%	15.3
CN1CCN(c2ccccc2NC(=O)c2ccc(Br)o2)CC1	-15.9%	-0.4	6.2%	x	9.7%	-9.1
CC(=O)Nc1ccc(-c2csc(-c3cccnc3)n2)cc1	u	72.5*	u	5.6%	108.5%	110.9*
COc1cc(C(=O)NCC(=O)OCc2cc(=O)oc3c(C)c(C)ccc23)cc(OC)c1OC	-3.1%[46.1 µM]	6.7	-1.2%	-17.6%	-8.4%	-1.9
CN(C)c1ccc(/C=N/NC(=O)c2ccc(NC(=O)c3ccccc3)cc2)cc1	-8.8%[46.1 µM]	12.3	-17.0%	0.4%	-21.6%	5.5
O=C(NN(C(=O)c1ccccc1)c1ccccc1)c1ccccc1	5.9%[46.1 µM]	-2.5	3.6%	26.9%	u	-3.2
CN1CCN(Cn2cc(/C=C/C(=O)c3ccccc3)c3ccccc32)CC1	u	33.5*	10.1%	x	178.6%	61.1*
O=C(Nc1ccc2c(c1)nc1n2CCOC1)C1CCCCC1	16.5%	28.9*	18.5%	198.7%	90.5%	80.9*
CCOc1ccc(OCc2ccc(C(=O)NC(C)(C)C)o2)cc1	u	12.1	u	u	-10.9%	37.2*
Nc1c(C(=O)c2ccccc2)sc(Nc2ccccc2)c1S(=O)(=O)c1ccccc1	u	-1.6	u	u	u	9.7
Cc1cccc(CNC(=O)c2ccc3nc(Cc4ccccc4)oc3c2)c1	x	x	-6.6%[46.1 µM]	x	x	x
Cc1cccc(N=C/C(C(=O)C(F)(F)F)=C(\O)c2ccco2)c1	u	-1.4	u	38.7%	24.0%	-5.0
SMILES	Marburg entry inh	CHX counter	LASV entry inh	Pf growth 96h	Pf growth 48h	Shiga toxin inh
COc1ccccc1C(=O)NNC(=O)c1ccc(Br)cc1	-0.2%	10.3*	8.9%	12.4%	23.3%	15.5
Cc1ccc(NC(=O)CN2C(=O)NC3(CCCCCCC3)C2=O)cc1C	4.0%	x	-6.6%	-24.1%	-10.2%	x
CCc1nc2ccc(C(=O)NCCCN3CCN(c4ccccc4F)CC3)cc2nc1CC	10µM*	-3.4	u	u	u	-10.0
COc1cc(/C=N/NC(=O)C2=NNC(=O)C2C)ccc1O (configuration not stated)	x	27.4*	x	-12.9%	41.5%	48.5
CC(C)c1ccccc1NC(=S)N1CCN(S(=O)(=O)c2cccs2)CC1	u	7.3	-11.3%[46.1 µM]	5.22µM*	u	-4.8
CC(C)(C)c1ccc(S(=O)(=O)N2CCN(C(=O)C3=COCCO3)CC2)cc1	x	x	x	13.1µM*	u	x
